Test results taken from ChEMBL document CHEMBL1961873, “Compounds: GSK PKIS; Assays: Nanosyn kinase panel” (2012).

Key:
[1] = biological target: CDK3/Cyclin E (Homo sapiens) (UniProt P24864+Q00526); settings: at 1 µM;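 note: each figure is a mean percent inhibition of the CDK3/cyclin E complex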
[2] = biological target: Cyclin-dependent kinase 4 (Homo sapiens) (UniProt P11802); settings: at 0.1 µM
[3] = biological target: Cyclin-dependent kinase 4 (Homo sapiens) (UniProt P11802); settings: at 1 µM
[4] = biological target: Cyclin-dependent kinase 5 (Homo sapiens) (UniProt Q00535); settings: at 0.1 µM
Cyclin-dependent kinase 5 (Homo sapiens), sequence (Q00535 whole entry, looked up): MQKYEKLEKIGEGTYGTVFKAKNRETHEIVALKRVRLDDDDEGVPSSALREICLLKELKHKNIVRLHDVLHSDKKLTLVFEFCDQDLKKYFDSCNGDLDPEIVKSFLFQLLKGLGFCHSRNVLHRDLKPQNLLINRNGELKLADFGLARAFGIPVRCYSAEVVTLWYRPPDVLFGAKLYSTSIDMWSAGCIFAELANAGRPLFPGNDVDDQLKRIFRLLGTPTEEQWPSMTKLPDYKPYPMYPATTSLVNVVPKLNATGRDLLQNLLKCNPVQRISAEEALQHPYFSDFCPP

[5] = biological target: Cyclin-dependent kinase 5 (Homo sapiens) (UniProt Q00535); settings: at 1 µM
[6] = biological target: Cyclin-dependent kinase 6 (Homo sapiens) (UniProt Q00534); settings: at 0.1 µM
Cyclin-dependent kinase 6 (Homo sapiens), sequence (Q00534 whole entry): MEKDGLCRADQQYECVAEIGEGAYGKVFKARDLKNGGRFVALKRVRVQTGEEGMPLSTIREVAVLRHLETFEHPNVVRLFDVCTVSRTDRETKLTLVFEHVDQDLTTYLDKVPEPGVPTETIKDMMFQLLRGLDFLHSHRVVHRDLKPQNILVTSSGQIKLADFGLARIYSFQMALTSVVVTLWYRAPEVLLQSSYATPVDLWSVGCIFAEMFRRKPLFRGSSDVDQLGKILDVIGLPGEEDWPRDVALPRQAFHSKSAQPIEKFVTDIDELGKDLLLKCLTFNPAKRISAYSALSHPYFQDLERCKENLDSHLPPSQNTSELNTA

[7] = biological target: Cyclin-dependent kinase 6 (Homo sapiens) (UniProt Q00534); settings: at 1 µM
[8] = biological target: Dual specificity protein kinase CLK2 (Homo sapiens) (UniProt P49760); settings: at 0.1 µM
Dual specificity protein kinase CLK2 (Homo sapiens), sequence (P49760 whole entry, looked up): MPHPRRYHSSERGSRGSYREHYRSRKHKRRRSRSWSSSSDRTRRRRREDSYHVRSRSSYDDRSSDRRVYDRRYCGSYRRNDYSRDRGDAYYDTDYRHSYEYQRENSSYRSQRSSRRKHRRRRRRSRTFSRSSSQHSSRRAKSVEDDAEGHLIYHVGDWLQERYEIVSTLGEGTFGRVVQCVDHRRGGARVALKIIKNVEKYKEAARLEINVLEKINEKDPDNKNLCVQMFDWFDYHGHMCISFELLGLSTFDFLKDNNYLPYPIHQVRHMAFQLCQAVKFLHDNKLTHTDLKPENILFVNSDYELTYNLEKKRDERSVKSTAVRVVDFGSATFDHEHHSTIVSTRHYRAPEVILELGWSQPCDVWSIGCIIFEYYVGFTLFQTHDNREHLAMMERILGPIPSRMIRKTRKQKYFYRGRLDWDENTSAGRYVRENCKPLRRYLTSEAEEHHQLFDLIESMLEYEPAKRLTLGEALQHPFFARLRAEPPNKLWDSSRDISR

[9] = biological target: Dual specificity protein kinase CLK2 (Homo sapiens) (UniProt P49760); settings: at 1 µM
[10] = biological target: Dual specificity protein kinase CLK3 (Homo sapiens) (UniProt P49761); settings: at 0.1 µM
Dual specificity protein kinase CLK3 (Homo sapiens), sequence (P49761 whole entry, looked up): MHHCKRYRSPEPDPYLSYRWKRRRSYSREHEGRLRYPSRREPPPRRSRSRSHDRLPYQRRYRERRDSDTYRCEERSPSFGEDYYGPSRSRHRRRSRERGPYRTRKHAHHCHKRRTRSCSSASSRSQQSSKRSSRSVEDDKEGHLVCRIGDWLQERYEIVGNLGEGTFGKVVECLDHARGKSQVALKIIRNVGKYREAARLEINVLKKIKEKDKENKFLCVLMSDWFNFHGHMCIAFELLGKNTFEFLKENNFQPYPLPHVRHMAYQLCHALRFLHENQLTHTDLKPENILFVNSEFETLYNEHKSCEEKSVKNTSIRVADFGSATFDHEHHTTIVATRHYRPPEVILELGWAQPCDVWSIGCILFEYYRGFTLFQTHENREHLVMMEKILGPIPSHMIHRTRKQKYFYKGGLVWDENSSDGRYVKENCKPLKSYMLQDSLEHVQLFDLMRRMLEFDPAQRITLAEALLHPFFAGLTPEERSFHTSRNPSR

Cyclin-dependent kinase 4 (Homo sapiens), sequence (P11802 whole entry): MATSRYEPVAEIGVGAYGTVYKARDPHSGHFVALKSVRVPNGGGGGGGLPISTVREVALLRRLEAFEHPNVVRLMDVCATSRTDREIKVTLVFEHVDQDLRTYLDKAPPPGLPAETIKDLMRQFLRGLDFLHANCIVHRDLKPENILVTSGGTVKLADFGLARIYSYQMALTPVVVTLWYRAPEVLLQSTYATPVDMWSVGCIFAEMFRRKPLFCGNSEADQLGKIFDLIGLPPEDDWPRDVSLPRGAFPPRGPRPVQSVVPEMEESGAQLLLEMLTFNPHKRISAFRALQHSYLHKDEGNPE
CDK3/Cyclin E (Homo sapiens), sequence (P24864 whole entry, looked up): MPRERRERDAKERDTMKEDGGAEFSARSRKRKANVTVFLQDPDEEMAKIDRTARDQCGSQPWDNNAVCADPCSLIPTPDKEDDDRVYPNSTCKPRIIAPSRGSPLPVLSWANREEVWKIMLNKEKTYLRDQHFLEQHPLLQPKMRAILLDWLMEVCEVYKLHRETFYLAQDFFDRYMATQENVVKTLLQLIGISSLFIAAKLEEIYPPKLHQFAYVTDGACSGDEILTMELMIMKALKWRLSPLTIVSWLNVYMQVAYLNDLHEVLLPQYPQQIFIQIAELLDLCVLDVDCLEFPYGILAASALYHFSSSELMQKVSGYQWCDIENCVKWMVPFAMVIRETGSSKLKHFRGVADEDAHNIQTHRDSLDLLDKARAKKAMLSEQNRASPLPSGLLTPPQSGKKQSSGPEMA
CDK3/Cyclin E (Homo sapiens), sequence (Q00526 whole entry, looked up): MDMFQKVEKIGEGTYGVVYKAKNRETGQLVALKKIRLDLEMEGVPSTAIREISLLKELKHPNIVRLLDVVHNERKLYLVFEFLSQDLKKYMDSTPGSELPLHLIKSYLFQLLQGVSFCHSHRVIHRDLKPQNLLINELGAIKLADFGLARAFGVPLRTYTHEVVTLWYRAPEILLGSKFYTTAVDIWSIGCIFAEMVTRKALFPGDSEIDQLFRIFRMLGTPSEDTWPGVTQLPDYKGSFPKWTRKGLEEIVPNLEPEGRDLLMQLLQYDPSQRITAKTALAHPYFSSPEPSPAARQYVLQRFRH

Structure (SMILES)	inhibition [1]	inhibition [2]	inhibition [3]	inhibition [4]	inhibition [5]	inhibition [6]	inhibition [7]	inhibition [8]	inhibition [9]	inhibition [10]
O=C(Nc1n[nH]c2nc(-c3ccco3)c(Br)cc12)C1CC1	2.69%	2.78%	8.19%	0.87%	3.63%	-1.81%	12.9%	1.95%	2.79%	0.97%
Cc1cc(O)cc(C)c1/C=C/c1cncc(-c2nn[nH]n2)c1	-2.12%	-0.96%	0%	-3.06%	-3.35%	-6.34%	-0.68%	2.78%	1.31%	–
NS(=O)(=O)c1ccc(N/N=C2\C(=O)Nc3ccc(C(=O)NCCc4c[nH]cn4)cc32)cc1	81.3%	14.4%	56.4%	48.3%	84.4%	14.9%	55.9%	46.5%	91.9%	4.48%
Nc1ncnc2occ(-c3ccc(NC(=O)Nc4cc(C(F)(F)F)cc(C(F)(F)F)c4)cc3)c12	7.22%	1.55%	2.23%	0.25%	1.52%	-0.28%	3.73%	0.31%	2.87%	0.61%
O=C1NC(=O)C(c2ccc(Cl)cc2)=C1Nc1ccc(Cl)c(C(=O)O)c1	1.13%	0.08%	-0.02%	0.36%	1.75%	4.89%	5.18%	-0.15%	1.55%	1.39%
CC(C)=Cc1cccc2c1/C(=N/Nc1ccc(S(N)(=O)=O)cc1)C(=O)N2	99.1%	34.3%	68.9%	39.7%	73.3%	63.6%	91.4%	1.69%	7.38%	-6.71%
COc1cc2ncn(-c3cc(OCc4ccccc4Cl)c(C(N)=O)s3)c2cc1OC	-0.63%	2.27%	5.4%	1.51%	4.46%	-4.1%	0.43%	1.87%	3.23%	1.33%
Cc1ccc(C(=O)NC2CCCCC2)cc1-c1ccc(C(=O)NCC2CC2)cc1	0.7%	2.37%	2.51%	1.19%	1.18%	3.79%	0.76%	2.01%	2.19%	0.94%
COc1cc2ncn(-c3cc(O[C@H](C)c4ccccc4Cl)c(C(N)=O)s3)c2cc1OC	5.51%	2.41%	3.26%	0.86%	1.47%	-0.21%	-0.74%	3.38%	5.22%	2.12%
CS(=O)(=O)Nc1ccc(N/C=C2\C(=O)Nc3ccccc32)cc1	17.4%	1.6%	15%	6.34%	39.8%	12.9%	59.4%	-0.68%	3.62%	0.94%
CN1CCC(C(=O)Nc2n[nH]c3nnc(-c4ccccc4)cc23)CC1	5.97%	8.86%	29.4%	1.11%	3.61%	7.11%	21.4%	1.34%	2.3%	1.91%
COc1ccc(COc2ccc(Cc3cnc(N)nc3N)cc2OC)cc1	1.92%	1.7%	3.6%	2.15%	2.03%	1.93%	3.33%	2.03%	1.66%	-0.25%
CC1=C(C(=O)Nc2ccc3[nH]ncc3c2)C(c2ccc3ccccc3c2)CC(=O)N1 (configuration not stated)	2.9%	2.41%	2.46%	1.12%	3.42%	3.45%	4.44%	1.34%	2.42%	2.41%
COc1ccc(-c2nn3ncccc3c2-c2ccnc(Nc3ccc(Cl)c(C(F)(F)F)c3)n2)cc1	-0.57%	1.13%	2.09%	0.45%	0.19%	0.68%	1.73%	0.95%	1.59%	1.77%
COc1cc(C=NNc2ncnc3c2cnn3-c2ccccc2)ccc1O	12.7%	3.09%	18.6%	4%	24.5%	4.2%	21.7%	3.39%	9.02%	–
CS(=O)(=O)CCN(CC#N)Cc1ccc(-c2ccc3ncnc(Nc4ccc(OCc5cccc(F)c5)c(Cl)c4)c3c2)o1	-2.66%	-2.96%	-1.43%	-3.58%	-2.47%	-5.97%	-4.69%	1.05%	0.64%	-3.63%
CC1=C(C(=O)Nc2ccc3[nH]ncc3c2)C(c2ccc(F)cc2)NC(=O)N1 (configuration not stated)	-0.84%	1.79%	4.05%	0.41%	3.23%	-2.46%	4.38%	-0.24%	0.68%	3.34%
O=C1NC(=O)C(c2cccc(Cl)c2)=C1Nc1ccc(O)c(Cl)c1	6.94%	2.23%	13.9%	1.36%	7.25%	-3.15%	12.6%	4.59%	26.1%	-0.5%
COC(=O)Nc1nc2cc(Oc3cccc(NC(=O)Nc4cc(C(F)(F)F)ccc4F)c3)ccc2[nH]1	-1.48%	1.83%	2.11%	0.65%	1.39%	-5.71%	1.18%	-0.8%	1.04%	-0.93%
COc1cc(C)c(NC(=O)CN(C)C)cc1Nc1nc(Nc2cccc(F)c2C(N)=O)c2cc[nH]c2n1	0.15%	0.8%	1.16%	-0.59%	-1.89%	-0.3%	3.87%	45.4%	88.8%	1.76%

Structure (SMILES)	inhibition [1]	inhibition [2]	inhibition [3]	inhibition [4]	inhibition [5]	inhibition [6]	inhibition [7]	inhibition [8]	inhibition [9]	inhibition [10]
NCc1ccc(-c2nc(-c3ccc(Cl)c(O)c3)c(-c3ccncc3)[nH]2)cc1	-2.19%	1.89%	3.19%	1.65%	3.47%	-3.35%	1.53%	2.01%	0.72%	0.63%
CNC(=O)c1cncc(/C=C/c2c(Cl)cccc2Cl)c1	-3.08%	0.86%	3.96%	-2.57%	-0.63%	-5.76%	-5.69%	2.47%	5.66%	-3.56%
Cc1ccc(NC(=O)c2ccnc(N3CCCC3)c2)cc1-c1ccc(C(=O)NCC2CC2)cc1	-0.38%	0.83%	4.63%	2.54%	3.21%	-7.97%	-0.52%	3.05%	1.8%	-1.85%
CCn1c(-c2nonc2N)nc2cncc(C(=O)N3CCNCC3)c21	0.54%	2.78%	3.57%	0.79%	1.06%	-0.98%	3.06%	2.04%	5.8%	2.42%
COc1cc2ncn(-c3cc(O[C@@H](C)c4ccccc4Cl)c(C(N)=O)s3)c2cc1OC	-0.13%	2.39%	4.14%	0.19%	2.21%	-0.46%	1.56%	0.33%	0.86%	0.71%
Nc1nc(-c2ccc3c(c2)C(=Cc2cc(Br)c(O)c(Br)c2)C(=O)N3)cs1	-0.65%	-0.86%	2.39%	1.35%	2.98%	-5%	-0.79%	1.02%	2.39%	0.15%
CS(=O)(=O)CCNCc1nc(-c2ccc3ncnc(Nc4ccc(F)c(Cl)c4)c3c2)cs1	-2.13%	0.51%	0.73%	0.12%	0.38%	6.34%	-1.47%	0.29%	2.89%	-0.05%
c1cnn2ncc(-c3ccnc(Nc4ccc5c(c4)OCCO5)n3)c2c1	85.6%	51.9%	85.7%	57.4%	90.4%	46.5%	85%	90.1%	97.6%	12.6%
COc1ccc(-c2ccncc2)cc1C(N)=O	-1.43%	3.41%	3.66%	0.56%	1.7%	-5.08%	0.48%	0.6%	2.96%	2.01%
CCCN1CCC(Oc2cc(Nc3nc(Nc4cccc(F)c4C(N)=O)c4cc[nH]c4n3)c(OC)cc2Cl)CC1	1.54%	0.37%	3.08%	0.2%	0.45%	0.9%	2.04%	9.9%	49.3%	0.11%
CCn1c(-c2nonc2N)nc2cncc(C(=O)N3CC[C@H](N)C3)c21	-2.13%	2.98%	2.35%	0.46%	0.69%	-1.51%	4.8%	5.07%	21.6%	1.31%
[O-][S+]1CCN(Cc2ccc(-c3ccc4ncnc(Nc5ccc(OCc6ccccc6)c(F)c5)c4c3)o2)CC1	-0.37%	1.78%	2.34%	0.47%	0.42%	-2.8%	-0.74%	1.05%	0.69%	0.9%
COc1ccccc1Nc1ncc(-c2ccccc2)o1	-1.14%	0.89%	2.21%	0.04%	1.68%	-0.22%	-0.99%	0.98%	0.86%	1.23%
CCN1CCC(CC(=O)Nc2n[nH]c3nc(-c4cccs4)c(Br)cc23)CC1	9.52%	5.84%	37%	0.96%	2.52%	30.9%	70.8%	-1.44%	2.75%	0.48%
Cc1nnc(-c2ccc(C)c(-c3ccc(C(=O)Nc4cccc(C#N)c4)cc3)c2)o1	-0.82%	0.95%	0.68%	0.65%	1.71%	1.26%	3.14%	1.15%	-0.94%	0.91%
CN(C)c1cc2c(Nc3ccc4nc(Cc5ccccc5)[nH]c4c3)ncnc2cn1	-2.11%	3.33%	3.46%	1.02%	1.2%	1.12%	3.91%	2.08%	1.7%	2.14%
CCn1c(-c2nonc2N)nc2c(C#CC(C)(C)O)nc(CN3CCCC3)cc21	-0.95%	1.6%	2.5%	1.06%	2.14%	-8.94%	0.66%	-0.92%	1.46%	-1.6%
COc1ccc(-c2coc3ncnc(N)c23)cc1	0.08%	4.16%	5.78%	2.66%	3.84%	–	3.88%	3.15%	3.42%	1.07%
CCn1c(-c2nonc2N)nc2c(N3CCCC3)nccc21	-0.6%	15.6%	4.7%	1.73%	4.5%	-2.76%	2.52%	-0.76%	-0.67%	1%
